According to ChEMBL document CHEMBL3433997, “St. Jude Leishmania screening dataset” (2016):

Legend:
Format in all cases: functional
[1] = biological target: Solute carrier family 2, facilitated glucose transporter member 1 (Homo sapiens) (UniProt P11166); test: ST_JUDE_LEISH: Cytotoxicity at 2uM final concentration against transgenic Leishmania Mexicana promastigotes LmGLUT1 that are glucose transport deficient and complemented with the human glucose transporter GLUT1. Activity is measured by DNA content using SYBR green in vitro
Solute carrier family 2, facilitated glucose transporter member 1 (Homo sapiens), sequence (P11166 whole entry): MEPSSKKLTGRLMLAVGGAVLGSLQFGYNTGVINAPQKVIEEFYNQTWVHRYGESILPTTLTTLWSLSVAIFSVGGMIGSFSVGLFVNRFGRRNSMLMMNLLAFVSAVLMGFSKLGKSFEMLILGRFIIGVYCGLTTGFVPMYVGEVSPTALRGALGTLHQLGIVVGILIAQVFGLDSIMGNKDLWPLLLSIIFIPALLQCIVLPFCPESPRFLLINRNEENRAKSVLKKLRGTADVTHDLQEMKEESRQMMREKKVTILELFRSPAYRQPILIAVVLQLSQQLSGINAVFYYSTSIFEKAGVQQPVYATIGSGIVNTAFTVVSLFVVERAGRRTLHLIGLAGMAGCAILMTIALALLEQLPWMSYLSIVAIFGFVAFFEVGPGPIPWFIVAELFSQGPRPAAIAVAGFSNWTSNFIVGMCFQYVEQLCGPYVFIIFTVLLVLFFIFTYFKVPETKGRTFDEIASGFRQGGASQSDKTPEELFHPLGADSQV

[2] = biological target: Hexose transporter 1 (Plasmodium falciparum) (UniProt O97467); test: ST_JUDE_LEISH: Cytotoxicity at 2uM final concentration against transgenic Leishmania Mexicana promastigotes LmPfHT that are glucose transport deficient and complemented with the Plasmodium falciparum hexose transporter. Activity is measured by DNA content using SYBR green in vitro
[3] = biological target: Glucose transporter (Leishmania mexicana) (UniProt O61059); test: ST_JUDE_LEISH: Cytotoxicity at 2uM final concentration against transgenic Leishmania Mexicana promastigotes LmGT2 that are glucose transport deficient and complemented with the L. Mexicana glucose transporter 2. Activity is measured by DNA content using SYBR green in vitro

SMILES | inhibition [1] | inhibition [2] | inhibition [3]
CCC(CC)(CCC#N)CN(C[C@@H](O)[C@H](Cc1ccccc1)NC(=O)OC(C)(C)C)S(=O)(=O)c1ccc(OC)cc1 | -0.65% | 0.74% | 0.65%
CCCCNC(=O)[C@H](Cc1ccccc1)NC(=O)c1ccc(O)c(-c2ccc(Cl)c(Cl)c2)c1 | 6.46% | 2.06% | 3.71%
Cn1c2c(c3ccccc31)CN(CCC1(c3ccc(Cl)c(Cl)c3)CN(C(=O)Cc3ccccc3)CCO1)CC2 (stereo not given) | 2.23% | 3.84% | -1.01%
COc1cc(OC)cc(C(=O)N2CCOC(CCN3CCC(c4ccccc4)CC3)(c3ccc(Cl)c(Cl)c3)C2)c1 (stereo not given) | 0.22% | -0.92% | -1.58%
N#Cc1ccc(S(=O)(=O)N2C(c3cccc([N+](=O)[O-])c3)C(C(=O)c3ccccc3)N(C3CCCCC3)C2c2cccc([N+](=O)[O-])c2)cc1 (stereo not given) | 7.88% | 7.58% | 7.58%
N#Cc1ccc(-c2ccc(C(=O)NC3CCN(CCN4CCc5c(cccc5C(F)(F)F)C4)CC3)cc2)cc1 | -0.45% | -0.02% | 1.46%
Cc1ccc(NC(=O)c2ccc3ncccc3c2)cc1OC1CCN(Cc2ccc(F)cc2)C1 (stereo not given) | 1.19% | 0.73% | 1.26%
c1ccc(CN2CCC(NCc3ccccc3-c3ccc(CNC4CCCC4)cc3)CC2)cc1 | 4.61% | 3.06% | 6.38%
CCCNC(=O)C1CCN(C(c2ccc(Cl)cc2)c2ccc(Cl)cc2)CC1 | -0.62% | 2.95% | 0.49%
Cc1c(NC(=O)COc2ccc(Cl)cc2C(=O)c2cc(F)cc(C(F)(F)F)c2)ccc2ncsc12 | 9.85% | 9.17% | 7.93%
Cc1cc(Nc2cccc(C(F)(F)F)c2)nc(N)n1 | 0.43% | 0.91% | 1.19%
COc1ccc2nccc([C@@H](O)CN3CCC(NCc4cc5cccc(O)c5[nH]4)CC3)c2c1 | 1.85% | 2.02% | 3.77%
CC(=NNc1nc2ccccc2s1)c1ccccn1 | 7.41% | 17.9% | 3.21%
CCN(CCN(C)C)Cc1ccc(-c2ccc(NS(=O)(=O)c3cccc(Cl)c3)cc2)cc1 | 7.37% | 0.64% | -1.5%
Cc1c(-c2ccc3c(c2)C(NCCCN2CCCCC2)CC3)cnc(N)c1C (stereo not given) | 0.7% | 0.89% | 2.57%
O=c1cc(NCCCNCc2sc(Br)c(Br)c2Br)[nH]c2ccccc12 | 10.5% | 9.87% | 10.4%
Cc1ccc(-c2nc3ccccc3o2)cc1NCc1cc(Cc2ccccc2)ccc1O | -0.71% | -0.23% | -0.6%
Cc1ccc(C(=O)c2oc3ccc4c(C)cc(=O)oc4c3c2C)cc1 | -0.73% | -0.13% | 0.22%

SMILES | inhibition [1] | inhibition [2] | inhibition [3]
COc1cc(F)c2ncc(F)c(CCN3C[C@H](CNCc4ccc5c(n4)NC(=O)CS5)[C@H](O)C3)c2c1 | 0.13% | 1.28% | -0.04%
Cc1cccc2nc(-c3cccc(-c4cccc(CNCCc5ccncc5)c4)c3)[nH]c12 | -1.47% | 1.2% | -1.48%
CC(=O)N(Cc1ccc(CC(C)NCCc2cccc(Cl)c2)cc1)Cc1ccc(CC(C)NCCc2cccc(Cl)c2)cc1 (stereo not given) | 83.6% | 72.7% | 99.7%
CN(C)CCNc1cc(-c2ccc3ccccc3c2)nc2ccccc12 | 1.3% | 2.94% | -0.48%
O=C(/C=C/c1ccc(Cl)c(Cl)c1)NCCCCCN1CCC(NC(=O)Nc2cc(Cl)cc(Cl)c2)CC1 | 8.59% | 9.64% | 9.93%
FC(F)(F)c1ccc2[nH]c(-c3cccc(-c4ccc(CNCCN5CCNCC5)cc4)c3)nc2c1 | 2.75% | 2.47% | 1.97%
O=C(NCCCCN1CCC(c2c[nH]c3ccc(-c4ccccc4)cc23)CC1)c1ccc(-c2ccccc2)cc1 | 5.96% | 4.21% | 5.24%
COc1ccc(CNCc2ccc(F)cc2)cc1-c1cccc(S(=O)(=O)NCCN2CCCC2)c1 | 0.82% | 0.14% | 1.01%
COc1ccc(-c2nc(NC(=O)Cc3cccc(OC)c3)sc2C)cc1 | 0.19% | 0.46% | 3.16%
CN1CCCN(c2ccnc3cc4c(cc23)N(C(=O)c2ccc(C(F)(F)F)cc2)CC4)CC1 | 5.22% | 5.41% | 7.79%
CCNc1cc(C)nc(Nc2ccc(NC(=O)c3cccs3)cc2)n1 | 4.59% | 5.9% | 1.85%
CN(Cc1ccccc1)C1CCN(c2cc(NC(=O)c3cccc(F)c3)ccn2)CC1 | 6.87% | 8.73% | 6.54%
COc1cc(Nc2nccc(N3CCC(NC(=O)C4COc5ccccc5O4)C3)n2)cc(OC)c1OC (stereo not given) | 2.77% | 1.3% | 2.12%
CC(Cc1ccc(C(=O)OCCOC(=O)c2ccc(CC(C)NCC(O)c3cccc(C(F)(F)F)c3)cc2)cc1)NCC(O)c1cccc(C(F)(F)F)c1 (stereo not given) | 1.7% | -0.31% | 2.65%
Cc1cc(N/N=C/c2ccccc2[N+](=O)[O-])c2ccccc2n1 | 3.96% | 5.28% | 2.51%
Cc1ccccc1C1CCN(C2CCC(NC(=O)/C=C/c3ccc(C(F)(F)F)cc3F)CC2)CC1 (stereo not given) | 1.85% | 0.43% | 0.34%
Cc1cccc2nc(-c3ccc(-c4cccc(CNCCNC(=O)c5ccnn5C)c4)cc3)[nH]c12 | 0.53% | 1.5% | -3.68%
